Results reported in PubChem BioAssay AID977627 (Broad Institute, 2014).
Inconclusive results are not listed. The source made the active and inactive calls. No rule for the calls is given here.

Test: E. coli strain growth, wild-type against H38 humanized mutant – H38 mutant GFP vs wild-type RFP, cherry-pick, dose response (AID 977627)
Conditions: E. coli H38 humanized ribosome GFP strain, fluorescence, 24 h; activity: measured here: wild-type RFP strain growth, at 50 µM, stronger effect = lower value; series mostly up to 50 µM; activity change, negative = inhibition: at the top concentration

SMILES | activity [%] | activity change, negative = inhibition
COC(=O)c1c(NC(=O)CCC(=O)O)sc(Cc2ccccc2)c1C | -41.2 | –
Cc1noc(C)c1NC(=O)Nc1ccc2c(c1)C(=O)N([C@H](C)CO)C[C@@H](C)[C@@H](CN(C)C(=O)Nc1ccc3c(c1)OCO3)OCCCC[C@@H](C)O2 | -3.93 | –
CCOc1ccccc1NC(=O)c1ccc2ccccc2c1 | 5.09 | 5.48 (inactive)
CC1(Cc2ccccc2C#N)C(=O)Nc2cc(-c3ccccc3Cl)ccc21 (stereo not given) | -20 | –
